Calls of active or inactive are those of the source.

In assay [1] the test system is Plasmodium falciparum Sir2 (PF13_0152, Sir2A). In words: Plasmodium falciparum Sir2A binding compounds – biochemical, small-molecule microarray, 635 nm fluorescence, primary screen (AID 1098).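 Further: score merges spot fluorescence intensity with its signal-to-noise ratio.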 Particulars: fluorescence 635 nm, higher = more signal.
Assay [2] can be described thus: probe aDKK1 binding to arrayed compounds – biochemical, biotinylated probe, 635/667 nm fluorescence, primary screen (AID 1099).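 Further: score merges 667nm spot fluorescence with signal to noise across triplicate slides.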 The settings on record: small-molecule microarray, higher = more signal.
Assay [3] in a line: probe aCHRDL2 binding to arrayed compounds – biochemical, biotinylated probe, 635/667 nm fluorescence, primary screen (AID 1100). The settings on record: small-molecule microarray, higher = more signal.
Assay [4] in a line: change in splice reporter luminescence, either direction, cell-based, HEK293, spliceosome inhibition project, primary screen (AID 1101).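 Further: HEK293 cells carrying a splicing-competent luciferase reporter gene; test concentration not given here.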 The settings on record: HEK293 splicing luciferase reporter, 24 h, higher = more signal, called active from +8 up or from −8 down. Background: In a reporter assay the amount or activity of a reporter protein is the signal.
Assay [5] addresses Fibroblast growth factor 10 (Homo sapiens) (UniProt O15520). In words: compounds binding fibroblast growth factor 10 – biochemical, small-molecule microarray, 635 nm fluorescence, primary screen (AID 1102). Particulars: FGF10 binding, fluorescence 635 nm, higher = more signal.
Assay [6] concerns glycogen synthase kinase-3 (GSK3A per assay name; protocol says GSK3B). In words: compounds binding glycogen synthase kinase-3 – biochemical, small-molecule microarray, 635 nm fluorescence, GSK3A, primary screen (AID 1103). Further: the record names both GSK3A and GSK3B. The settings on record: fluorescence 635 nm, higher = more signal.
In assay [7] the target is Epidermal growth factor receptor (Homo sapiens) (UniProt P00533). In words: compounds binding epidermal growth factor receptor – biochemical, small-molecule microarray, 635 nm fluorescence, primary screen (AID 1104).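 Further: score merges 667 nm emission intensity with spot signal to noise over triplicate slides.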 The settings on record: EGFR binding, higher = more signal.
Chain of Epidermal growth factor receptor (Homo sapiens) (P00533 whole entry, looked up): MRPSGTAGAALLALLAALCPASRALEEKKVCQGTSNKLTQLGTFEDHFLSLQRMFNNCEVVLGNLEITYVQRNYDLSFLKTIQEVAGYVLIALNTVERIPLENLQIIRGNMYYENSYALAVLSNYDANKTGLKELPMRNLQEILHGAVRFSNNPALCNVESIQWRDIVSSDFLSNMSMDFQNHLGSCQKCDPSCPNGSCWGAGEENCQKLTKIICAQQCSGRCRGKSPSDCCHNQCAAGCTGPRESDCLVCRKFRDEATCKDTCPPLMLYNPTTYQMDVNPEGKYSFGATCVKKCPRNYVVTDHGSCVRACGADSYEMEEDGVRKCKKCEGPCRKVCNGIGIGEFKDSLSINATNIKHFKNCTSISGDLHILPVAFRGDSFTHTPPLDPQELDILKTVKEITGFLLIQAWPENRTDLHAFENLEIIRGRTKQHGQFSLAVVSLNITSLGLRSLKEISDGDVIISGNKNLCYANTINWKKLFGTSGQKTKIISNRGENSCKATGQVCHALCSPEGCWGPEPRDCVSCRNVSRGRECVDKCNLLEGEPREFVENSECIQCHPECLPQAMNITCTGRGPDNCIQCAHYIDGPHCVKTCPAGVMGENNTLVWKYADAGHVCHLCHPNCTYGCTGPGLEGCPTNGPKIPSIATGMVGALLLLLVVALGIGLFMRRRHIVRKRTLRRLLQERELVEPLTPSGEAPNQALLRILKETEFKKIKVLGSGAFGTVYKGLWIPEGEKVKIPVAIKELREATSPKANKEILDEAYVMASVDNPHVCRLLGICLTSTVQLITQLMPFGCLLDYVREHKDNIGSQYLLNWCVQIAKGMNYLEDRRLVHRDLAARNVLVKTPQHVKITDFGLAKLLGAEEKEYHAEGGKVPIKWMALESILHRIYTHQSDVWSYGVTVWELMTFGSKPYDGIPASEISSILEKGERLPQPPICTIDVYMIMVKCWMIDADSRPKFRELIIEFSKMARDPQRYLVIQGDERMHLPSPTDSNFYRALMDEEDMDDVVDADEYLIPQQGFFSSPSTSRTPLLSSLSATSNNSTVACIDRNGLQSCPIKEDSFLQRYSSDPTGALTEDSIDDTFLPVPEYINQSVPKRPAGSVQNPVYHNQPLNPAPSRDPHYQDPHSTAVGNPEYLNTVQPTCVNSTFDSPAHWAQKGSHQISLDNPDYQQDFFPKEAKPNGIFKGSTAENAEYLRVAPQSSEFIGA
Assay [8] addresses Follistatin-related protein 3 (Homo sapiens) (UniProt O95633). In words: compounds binding follistatin-related protein 3 – biochemical, small-molecule microarray, 635 nm fluorescence, primary screen (AID 1105).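 Further: score merges emission near 667 nm and signal to noise per printed spot across three slides.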 The settings on record: FSTL3 binding, higher = more signal.
The target in assay [9] is Dickkopf-related protein 1 (Homo sapiens) (UniProt O94907). Put plainly: small molecules binding DKK1 protein – biochemical, small-molecule microarray, 635 nm fluorescence scan, primary screen (AID 1106).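 Further: score merges emission near 667 nm with signal to noise over three replicate slides.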 Particulars: higher = more signal.
Chain of Dickkopf-related protein 1 (Homo sapiens) (O94907 whole entry, looked up): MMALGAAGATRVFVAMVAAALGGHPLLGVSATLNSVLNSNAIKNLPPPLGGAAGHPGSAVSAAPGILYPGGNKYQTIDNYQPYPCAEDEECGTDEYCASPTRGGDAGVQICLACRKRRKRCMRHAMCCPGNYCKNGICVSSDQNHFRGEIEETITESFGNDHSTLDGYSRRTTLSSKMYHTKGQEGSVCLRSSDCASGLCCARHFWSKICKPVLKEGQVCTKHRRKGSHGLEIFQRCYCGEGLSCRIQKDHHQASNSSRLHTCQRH
Assay [10] deals with Inhibin beta A chain (activin A). Put plainly: small molecules binding activin A – biochemical, small-molecule microarray, 635 nm fluorescence scan, primary screen (AID 1107).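 Further: mouse activin A protein probed at 4.33 µg/mL on printed slides; score merges bound-protein fluorescence near 667 nm with spot signal-to-noise.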 Particulars: INHBA, higher = more signal.
For assay [11], the system named is Human papillomavirus type 1a protein E7 (residues 44-93). In words: small molecules binding HPV E7 44-93 – biochemical, small-molecule microarray, residues 44-93, 635 nm fluorescence, primary screen (AID 1108).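 Further: E7 fragment applied at 1 µg/mL in TBST for 1 h at 4 C; score combines spot fluorescence with its signal to noise ratio.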 The settings on record: fluorescence 635 nm, higher = more signal.
The nature of assay [12]: hepatitis C replication reporter changes, two-sided – Huh7 cells, luciferase reporter, HCV replication inhibitor project, primary screen (AID 1109).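 Further: huh7 hepatoma cells harbouring a luciferase neomycin HCV replicon reporter; luciferase luminescence as measure of HCV replicon replication; test concentration not given here.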 Particulars: Huh7 HCV replicon luciferase reporter, 48 h; higher = more signal.
The target in assay [13] is Left-right determination factor 2 (Homo sapiens) (UniProt O00292). Put plainly: small molecules binding LEFTY2 protein – biochemical, small-molecule microarray, 635 nm fluorescence scan, primary screen (AID 1110). Particulars: higher = more signal.
Chain of Left-right determination factor 2 (Homo sapiens) (O00292 whole entry, looked up): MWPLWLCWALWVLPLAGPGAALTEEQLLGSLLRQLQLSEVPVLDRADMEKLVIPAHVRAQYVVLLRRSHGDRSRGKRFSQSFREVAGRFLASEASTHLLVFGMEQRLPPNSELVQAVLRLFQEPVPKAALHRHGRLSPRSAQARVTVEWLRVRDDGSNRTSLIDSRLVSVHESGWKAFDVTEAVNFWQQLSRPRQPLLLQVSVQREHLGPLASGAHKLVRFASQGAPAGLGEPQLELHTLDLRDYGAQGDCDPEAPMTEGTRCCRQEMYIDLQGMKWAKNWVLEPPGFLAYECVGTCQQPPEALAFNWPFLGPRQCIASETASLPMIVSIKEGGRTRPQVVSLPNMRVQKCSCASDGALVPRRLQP
Assay [14] deals with Calmodulin-1 (Homo sapiens) (UniProt P0DP23). Put plainly: small molecules binding calmodulin-1 with EGTA – biochemical, small-molecule microarray, Cy5-labelled CALM1, profiling panel (AID 1111).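 Further: labelled calmodulin applied in Tris saline Tween buffer holding calcium plus EGTA and DTT.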 The settings on record: Cy5-CALM1 binding fluorescence, higher = more signal.
Assay [15] shares this target. Put plainly: small molecules binding Ca-loaded calmodulin-1 – biochemical, small-molecule microarray, Cy5-labelled CALM1, plus calcium, artefact control for SMM control-protein annotation, profiling panel (AID 1112).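 Further: score merges spot fluorescence with signal to noise from triplicate slides.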 The settings on record: Cy5-CALM1 binding fluorescence, higher = more signal.
A short description of assay [16]: probe aWnt5a binding to arrayed compounds – biochemical, biotinylated probe, 635/667 nm fluorescence, primary screen (AID 1113).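 Further: score merges 667 nm fluorescence intensity with signal-to-noise per printed feature.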 Particulars: small-molecule microarray, higher = more signal.
Assay [17] in a line: probe aShh binding to arrayed compounds – biochemical, biotinylated probe, 635/667 nm fluorescence, primary screen (AID 1114).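 Further: probe is biotin-labelled aShh protein from a stem cell growth factor screen; measures binding of labelled protein to compounds printed on the slide; score merges feature fluorescence at 667 nm with signal-to-noise.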 Particulars: small-molecule microarray, higher = more signal.
Assay [18] in a line: probe aNog binding to arrayed compounds – biochemical, biotinylated probe, 635/667 nm fluorescence, primary screen (AID 1115).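 Further: probe is biotinylated aNog protein used at 0.15 µg/mL for 1 h at 4 C; z-score combines 667 nm fluorescence of each spot with its signal to noise.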 The settings on record: small-molecule microarray, higher = more signal.
The target of assay [19] is Torsin-1A-interacting protein 1 (Homo sapiens) (UniProt Q5JTV8). In words: compound microarray binding of lysate hLAP1 – cell lysate, small-molecule microarray, COS7 lysate, 635/667 nm fluorescence, primary screen (AID 1116). The settings on record: 635 nm fluorescence, higher = more signal.
Chain of Torsin-1A-interacting protein 1 (Homo sapiens) (Q5JTV8 whole entry, looked up): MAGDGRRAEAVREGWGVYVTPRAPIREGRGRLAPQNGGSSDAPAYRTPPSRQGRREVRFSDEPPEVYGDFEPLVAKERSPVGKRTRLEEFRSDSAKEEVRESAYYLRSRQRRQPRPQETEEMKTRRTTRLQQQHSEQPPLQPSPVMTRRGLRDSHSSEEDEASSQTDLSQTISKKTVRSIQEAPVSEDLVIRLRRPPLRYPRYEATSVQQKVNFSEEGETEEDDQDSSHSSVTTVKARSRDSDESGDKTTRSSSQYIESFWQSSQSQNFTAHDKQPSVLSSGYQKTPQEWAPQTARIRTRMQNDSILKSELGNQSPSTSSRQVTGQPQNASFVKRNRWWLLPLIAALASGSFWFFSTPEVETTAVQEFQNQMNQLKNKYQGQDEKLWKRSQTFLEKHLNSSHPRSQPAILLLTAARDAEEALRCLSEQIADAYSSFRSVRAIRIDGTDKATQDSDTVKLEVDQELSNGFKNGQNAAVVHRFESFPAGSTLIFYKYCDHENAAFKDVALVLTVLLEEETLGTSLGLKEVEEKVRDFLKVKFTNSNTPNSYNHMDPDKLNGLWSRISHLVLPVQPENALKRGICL
Assay [20] has as its target Alpha-bungarotoxin (Bungarus multicinctus) (UniProt P60615). Put plainly: compounds binding labelled alpha-BTX control protein – biochemical, small-molecule microarray, Alexa647 label, 635/667 nm fluorescence, artefact control for SMM control protein annotation, profiling panel (AID 1117). The settings on record: alpha-BTX-A647 binding fluorescence, higher = more signal.

Chain of Alpha-bungarotoxin (Bungarus multicinctus) (P60615 whole entry, looked up): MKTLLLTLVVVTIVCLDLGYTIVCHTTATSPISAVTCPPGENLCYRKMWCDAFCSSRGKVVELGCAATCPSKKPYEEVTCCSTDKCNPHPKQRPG
Chain of Follistatin-related protein 3 (Homo sapiens) (O95633 whole entry, looked up): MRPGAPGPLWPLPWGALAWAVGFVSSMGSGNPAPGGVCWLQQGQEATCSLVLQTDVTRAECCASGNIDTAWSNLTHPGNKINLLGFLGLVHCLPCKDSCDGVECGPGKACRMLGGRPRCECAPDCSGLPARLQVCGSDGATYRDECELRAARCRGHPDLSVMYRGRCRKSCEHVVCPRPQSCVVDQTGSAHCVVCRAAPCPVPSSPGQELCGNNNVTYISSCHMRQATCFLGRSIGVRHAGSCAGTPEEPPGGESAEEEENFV
Chain of Fibroblast growth factor 10 (Homo sapiens) (O15520 whole entry, looked up): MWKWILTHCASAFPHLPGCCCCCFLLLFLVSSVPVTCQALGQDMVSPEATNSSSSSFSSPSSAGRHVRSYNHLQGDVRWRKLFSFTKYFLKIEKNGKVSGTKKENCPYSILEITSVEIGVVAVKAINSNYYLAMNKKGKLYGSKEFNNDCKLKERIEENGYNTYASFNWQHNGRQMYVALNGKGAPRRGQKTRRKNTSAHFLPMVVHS

Take `CCOC(=O)C[C@H]1[C@H](OC(=O)c2ccccc2-c2ccccc2)[C@@H](NC(=O)C2CCCCC2)c2cc(OCCCO)ccc2N1C(=O)Cc1ccc(OC)cc1`: the composite z-score in assay [1] was -0.0395; in [2], -0.189; in assay [3], 0.0017; in [5] it was 0.0134; in [6], -0.625; in assay [7], 0.0178. Also, the composite z-score in assay [8] was 0.138; in assay [9] it was -0.259; in [10] it was 0.489; in [11] it was -0.312; in assay [13], -0.0221; in [14], -0.0561. Further, the composite z-score in assay [15] is -0.326; in assay [16], -0.12; in assay [17] it was -0.2; in assay [18], -0.136; in [19], 0.3; in assay [20], -0.0654. Further, the values for the z-score in assay [4] and in [12] were -0.0496 (inactive) and -1.44, respectively.
Regarding `O=C1C2C=CC(C(O)c3ccc(F)cc3)N(n3cnnc3)C2C(=O)N1Cc1ccccc1` (stereo not given), the composite z-score in assay [1] was -0.284; in assay [2], 0.158; in [3] it was 0.384; in assay [5] it was -0.429; in assay [6] it was -0.858; in [7], -0.273. In addition, the composite z-score in assay [8] was -0.0469; in [9], -0.44; in assay [10] it was 1.12; in assay [11] it was -0.305; in [13], -0.856; in assay [14], -0.171. Besides, the composite z-score in assay [15] was 0.451; in [16], -0.0781; in assay [17], -0.203; in assay [18], 0.146; in assay [19], 0.419; in [20] it was -0.39. The z-score in assay [4] is -0.284 (inactive); in assay [12], -0.574.
As for `O=C1C2C=CC(C(O)c3ccccc3)N(Nc3ccccc3F)C2C(=O)N1c1ccccc1` (stereo not given), the composite z-score in assay [1] is 0.797; in assay [2] it was -0.168; in assay [3], 0.24; in assay [5] it was 0.311; in assay [6] it was -0.178; in assay [7], 0.223. Besides, the composite z-score in [8] is 0.341; in [9], 0.0646; in assay [10] it was 0.626; in assay [11], 0.188; in assay [13], -0.0935; in [14], 0.0824. Further, the composite z-score in assay [15] is -0.537; in [16], -0.15; in assay [17], -0.0626; in assay [18] it was -0.341; in [19], 0.178; in assay [20], 0.204. The z-score is -0.245 (inactive) in assay [4] and -0.384 in assay [12].
For the compound `[N-]=[N+]=NCc1ccccc1[C@H]1OC(c2ccc(OCCCO)cc2)=N[C@@]1(CCS(=O)(=O)c1ccccc1)C(=O)NCC(O)CO` (stereo not given in full), the composite z-score is 1.54 in assay [1]; 0.658 in assay [2]; 1.18 in [3]; 1.32 in [5]; 0.752 in assay [6]; -0.0986 in assay [7]. Further, the composite z-score was 0.264 in assay [8]; -0.0898 in assay [9]; 0.501 in [10]; 1.46 in assay [11]; -0.342 in assay [13]; 1.42 in assay [14]. The composite z-score in assay [15] was 0.66; in assay [16], 0.143; in assay [17] it was 0.522; in assay [18], 1.59; in [19], 1.96; in [20], 1.66. Further, the results for the z-score in assay [4] and in assay [12] were 0.542 (inactive) and -0.157, respectively.
For `O=C1c2ccccc2[C@](Cc2ccccc2I)(C(=O)NCC(F)(F)F)[C@H](c2ccc(CO)cc2)N1C1CCCCC1`, the composite z-score in assay [1] turned out to be 1.6; in assay [2], 0.663; in assay [3], 0.821; in [5], 1.04; in assay [6], 0.884; in [7], 0.109. For the same compound, the composite z-score is 0.66 in assay [8]; -0.239 in assay [9]; 0.82 in [10]; 1.27 in assay [11]; 0.133 in [13]; 1.53 in [14]. The composite z-score is 0.486 in assay [15]; -0.0405 in assay [16]; 0.0611 in [17]; 0.128 in assay [18]; -0.229 in assay [19]; 1.51 in assay [20]. In addition, the z-score was 1.47 (inactive) in [4] and -1.21 in assay [12].

The values are drawn from PubChem BioAssay.
